# Records with an inconclusive call do not appear. Activity calls are given as the source filed them. The call rests on the fitted dose curve; in most records, active means well fitted inhibition curve with a large enough effect; inconclusive means small, poorly fitted or top-dose-only effect; inactive means no such curve, though single readings can be large or run the other way.
# System: Zika virus NS2B-NS3 protease (linked construct)
# Assay: Primary screen NINDS Rhodamine qHTS for Zika virus inhibitors (AID 1347160); further: nearly all actives have a fitted effect of over 55% in size
# Details: purified NS2B-NS3 protease, Rhodamine110 substrate fluorescence; series mostly up to 57.1 µM; activity change, negative = inhibition: at the top concentration
# How it was run: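 Percent inhibition, normalized to uninhibited and enzyme-free controls, is fitted to a 4-parameter Hill equation. Fluorescence change comes from a 15-min cleavage of 1.5 microM bis-peptide Rhodamine110 substrate by 25 nM linked NS2B-NS3 at room temperature.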
# On the % scale 0 is the no-effect control and ±100 the full control effect.
Structure (SMILES),"activity change, negative = inhibition",outcome
Cc1ccccc1CN1C2=NCCN2C(=O)C2=C1CCN(Cc1ccccc1)C2,-10.3% (inactive),–
CC[C@@](C)(Nc1ccnc(-c2c[nH]c3ncccc23)n1)C(=O)NCC(F)(F)F,1.62% (inactive),–
CC(C)CCC[C@@H](C)[C@H]1CC[C@H]2[C@@H]3CC(=O)[C@H]4C[C@@H](O)CC[C@]4(C)[C@H]3CC[C@]12C,-21.1% (inactive),–
CC(=O)OC1/C(C)=C/C(=O)C(OC(C)=O)C(C)(C)/C=C/C(C)C(=O)C2(OC(C)=O)CC(C)C(OC(=O)c3ccccc3)C12 (centres undefined),-0.121% [at 15.1 µM] (inactive),–
Cc1ccc(S(=O)(=O)Nc2ccccc2N2CCCCC2)s1,1.04% (inactive),–
CC1(O)CC(O)C2(O)C=COC(O[C@@H]3O[C@H](CO)[C@@H](O)[C@H](O)[C@H]3O)C12 (some centres undefined),-22.3% [at 33.1 µM] (inactive),–
CC1(C)CCCC2(C)C(CO)C(CO)=CCC12 (centres undefined),-10.6% (inactive),–
C[C@@H]1O[C@@H](O[C@H]2[C@H](O[C@H]3[C@H](O[C@H]4CC[C@@]5(C)C(CC[C@]6(C)C5CC=C5[C@@H]7CC(C)(C)C[C@@H](O)[C@]7(C)CC[C@]56C)[C@@]4(C)CO)O[C@H](C(=O)O)[C@@H](O)[C@@H]3O)OC[C@H](O)[C@@H]2O)[C@H](O)[C@H](O)[C@H]1O (some centres undefined),-1.95% [at 15.1 µM] (inactive),–
Cc1ncc(CCCN(C)C)cc1Nc1ncc2c(n1)-c1ccc(C(F)(F)F)cc1NC(=S)C2,-10.1% (inactive),–
CC(C)=C/C=C\[C@H](C)[C@H]1CC[C@]2(C)C[C@@H]3C(C)=CC(=O)C3/C(CO)=C\C[C@@H]12 (some centres undefined),-14% [at 33.1 µM] (inactive),–
C[C@@H](O)[C@H](NC(=O)c1ccc(C#Cc2ccc(CN3CCOCC3)cc2)cc1)C(=O)NO,16% (inactive),–
CC1CCC2(CO)C(C(=O)O)=CCCC2C1(C)CCc1ccoc1 (centres undefined),-13.3% [at 33.1 µM] (inactive),–
N=c1nc2n(cc1F)C1OC(CO)C(O)C1O2 (centres undefined),–,inactive
NC(=O)[C@H]1CCS[C@@H]2C[C@]3(CCCN3C(=O)Cc3ccc(NC(=O)COc4ccc(Cl)cc4Cl)cc3)C(=O)N12,21.4% (inactive),–
CC1CC[C@]2(C(=O)O)CC[C@]3(C(=O)O)C(=CCC4[C@@]5(C)CC[C@H](OC6OC(C)C(O)C(OC7OC(CO)C(O)C(O)C7O)C6O)C(C)(C)C5CC[C@]43C)C2C1C (some centres undefined),-27.6% [at 15.1 µM] (inactive),–
O=C(c1ccccc1)c1ccc2nc(NC(=O)c3csc(C4CCN(c5ncnc6ccsc56)CC4)n3)[nH]c2c1,11.7% (inactive),–
Nc1ncnc2c1nc(N)n2[C@@H]1O[C@H](CO)[C@@H](O)[C@H]1O,22.2% (inactive),–
CC1CC(O)/C=C/C(O)C(O)CC(=O)Cc2c(Cl)c(O)cc(O)c2C(=O)O1 (centres undefined),-12.2% [at 33.1 µM] (inactive),–
CC1=CCC2C(C)(C)CCC[C@]2(C)[C@@]12CC[C@](C)(CC(=O)O)O2 (some centres undefined),-3.57% [at 33.1 µM] (inactive),–
Cc1cc(C)c(CNC(=O)c2cc(-c3ccc(CN4CCOCC4)cc3)cc3c2cnn3C2CCCC2)c(=O)[nH]1,14.5% (inactive),–

Structure (SMILES),"activity change, negative = inhibition",outcome
CS(=O)(=O)N(CC(=O)NCC1CC1)c1cc(C(F)(F)F)ccc1Cl,-14% (inactive),–
OC/C=C/c1ccc(O[C@@H]2O[C@H](CO)[C@@H](O)[C@H](O)[C@H]2O)cc1,–,inactive [at 33.1 µM]
Cc1cc(-c2cc(O)ccc2Cl)cc2nnc(Nc3ccc(OCCN4CCCC4)cc3)nc12,40.2% (inactive),–
[N-]=[N+]=N[C@]1(CO)O[C@@H](n2ccc(=O)[nH]c2=O)[C@@H](O)[C@@H]1O,28% (inactive),–
C=C(C)C1Cc2cc(C(=O)OC3OC(CO)C(O)C(O)C3O)ccc2O1 (centres undefined),-16.7% [at 33.1 µM] (inactive),–
COc1cc(Br)c(Nc2nc(-c3c(C)nc4ncccn34)cs2)c(Br)c1,20.1% (inactive),–
CC(=O)O[C@H]1C[C@@](O)(C(C)C)C2[C@@H](OC(=O)c3ccc(O)cc3)C[C@@]3(C)O[C@H]3C[C@]21C (some centres undefined),-6.41% [at 33.1 µM] (inactive),–
O=C(O)c1cc(-c2c(-c3ccccc3)nn3ccccc23)n[nH]c1=O,–,inactive
COc1ccc(/C=C/C(=O)O[C@@H]2[C@@H](O)[C@H](C)O[C@@H](O[C@H]3[C@@H]4C=CO[C@@H](O[C@H]5O[C@@H](CO)[C@H](O)[C@@H](O)[C@@H]5O)[C@@H]4[C@@]4(CO)O[C@@H]34)[C@@H]2OC(C)=O)cc1,-7.47% [at 15.1 µM] (inactive),–
C=C(C(=O)O)C1CC2=C(C)CCCC2(C)C[C@@H]1O (some centres undefined),-13.5% (inactive),–
CO[C@H]1/C=C/C=C/C=C/C[C@H](OC(=O)[C@@H](C)NC(=O)C2CCCCC2)[C@H](C)[C@@H](O)/C(C)=C/CCc2cc(O)cc(c2)NC(=O)C1,-15.5% [at 15.1 µM] (inactive),–
COc1cc2occc2c(O[C@@H]2O[C@H](CO)[C@@H](O)[C@H](O)[C@H]2O)c1CCC(=O)O,–,inactive [at 33.1 µM]
CCCCOC(=O)NC(=O)C1c2ccccc2Oc2ccccc21,-9.32% (inactive),–
COc1ccc(-c2c(-c3cc(C(=O)O)ccn3)ncn2C)cc1,40% (inactive),–
Cc1noc(=O)c2ccc(NC(=O)C(O)(CC(C)(C)c3cccc4c3OCC4)C(F)(F)F)cc12 (centres undefined),7.46% (inactive),–
COc1cc(C(=O)OC[C@H]2O[C@@H](Oc3ccccc3/C=C/C(=O)O)[C@H](O)[C@@H](O)[C@@H]2O)cc(OC)c1OC,-11.9% [at 33.1 µM] (inactive),–
COC(=O)C[C@H]1[C@]2(C)C3=C(C)[C@H](c4ccoc4)C[C@H]3O[C@@H]2[C@H](OC(C)=O)C2[C@](C)(C(=O)OC)C=CC(=O)[C@@]21C (some centres undefined),-27% [at 33.1 µM] (inactive),–
COC(=O)C1=CO[C@@H](O[C@@H]2O[C@H](CO)[C@@H](O)[C@H](O)[C@H]2O)[C@H]2[C@@H]1CC(OC)O[C@@H]2C (some centres undefined),-14.2% [at 33.1 µM] (inactive),–
CC(C)C[C@H](CC(=O)NO)C(=O)N[C@H](C(=O)N[C@@H](C)C(=O)NCCN)C(C)(C)C,-11.4% [at 10.7 µM] (inactive),–

# Source: PubChem BioAssay (NCATS)
